# From PubChem BioAssay (NCATS)
# Inconclusive results are not listed. Calls of active or inactive are those of the source. Calls follow the shape of the dose curve; as a rule, active = well fitted curve in the direction sought with a large enough effect; inconclusive = small, poorly fitted or top-dose-only effect, or another doubt; inactive = no such curve, though single readings can be large; an effect the other way counts as inactive or inconclusive.
# Key:
# [1] = Quantitative High-Throughput drug screen in 47 multiple myeloma cell lines against the NCATS MIPE library collection: ARD_JJKsccE7 cell viability assay (AID 1918929)
# How it was run: (§1)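 CellTiter-Glo ATP luminescence gave viability after 48 h compound treatment at 37C of 500 multiple myeloma cells per well. Normalisation used DMSO-only wells as 100% and media-only wells as 0% viability; primary qHTS of approved and investigational drugs.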
# [2] = Quantitative High-Throughput drug screen in 47 multiple myeloma cell lines against the NCATS MIPE library collection: KMM1_JCRB cell viability assay (AID 1918960); also: nearly all actives have a fitted effect of over 30% in size
# How it was run: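 Myeloma cells at 500 per well in 1536-well format treated with MIPE 4.0 library by pin transfer for 48 h at 37C, 5% CO2. Viability from ATP luminescence (CellTiter-Glo), normalized to DMSO (100%) and media-only (0%) wells.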
# [3] = Quantitative High-Throughput drug screen in 47 multiple myeloma cell lines against the NCATS MIPE library collection: JIM3_ECACC cell viability assay (AID 1918963; also: nearly all actives have a fitted effect of over 35% in size)
# How it was run: (§2)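 CellTiter-Glo luminescence (ATP) after 48 h compound exposure, 37C/5% CO2; 500 cells/well; MIPE 4.0 approved/investigational drugs pinned in; DMSO = 100%, media only = 0% viability.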
# [4] = Quantitative High-Throughput drug screen in 47 multiple myeloma cell lines against the NCATS MIPE library collection: INA6_PLB cell viability assay (AID 1918965; also: nearly all actives have a fitted effect of over 55% in size)
# How it was run: (§3)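 Myeloma cells (500 per well) were exposed to MIPE 4.0 compounds by pin transfer and incubated 48 hours at 37C, 5% CO2. Viability was read as ATP by CellTiter-Glo luminescence, normalised to DMSO (100%) and media-only (0%) wells.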
# [5] = Quantitative High-Throughput drug screen in 47 multiple myeloma cell lines against the NCATS MIPE library collection: H1112_PLB cell viability assay (AID 1918967; also: nearly all actives have a fitted effect of over 30% in size)
# How it was run: as §1
# [6] = Quantitative High-Throughput drug screen in 47 multiple myeloma cell lines against the NCATS MIPE library collection: JJN3_DSMZ cell viability assay (AID 1918966; also: nearly all actives have a fitted effect of over 50% in size)
# How it was run: as §1
# [7] = Quantitative High-Throughput drug screen in 47 multiple myeloma cell lines against the NCATS MIPE library collection: Karpas417_ECACC cell viability assay (AID 1918961); conditions: Karpas417 myeloma viability, CellTiter-Glo ATP luminescence, 48 h; viability (% of DMSO): at 45.8 µM (top of the series)
# How it was run: as §3
# [8] = Quantitative High-Throughput drug screen in 47 multiple myeloma cell lines against the NCATS MIPE library collection: JIM1_ECACC cell viability assay (AID 1918964)
# How it was run: as §1
# [9] = Quantitative High-Throughput drug screen in 47 multiple myeloma cell lines against the NCATS MIPE library collection: Karpas620_DSMZ cell viability assay (AID 1918959); also: nearly all actives have a fitted effect of over 30% in size
# How it was run: as §2
# [10] = Quantitative High-Throughput drug screen in 47 multiple myeloma cell lines against the NCATS MIPE library collection: KHM11_PLB cell viability assay (AID 1918962); also: nearly all actives have a fitted effect of over 35% in size
# How it was run: as §2
# Potency is read from the fitted curve at half-maximal effect.
SMILES,Potency [1],Potency [2],Potency [3],Potency [4],Potency [5],Potency [6],Potency [7],Potency [8],Potency [9],Potency [10]
COC(=O)[C@@H]1[C@H]2C[C@@H]3c4[nH]c5ccccc5c4CCN3C[C@@H]2CC[C@@H]1O,inactive,inactive,inactive,inactive,inactive,–,–,–,–,–
COc1ccc2cc([S+]([O-])Cc3ncc(C)c(OC)c3C)nc2c1,inactive,–,inactive,–,inactive,inactive,–,–,–,–
CCc1cc(C(C)=NOCc2ccc(C3CCCCC3)c(C(F)(F)F)c2)ccc1CN1CC(C(=O)O)C1,4.69 µM (active),–,–,inactive,14.8 µM (active),–,0.059 µM (active),–,–,–
N#Cc1c(NC(=O)c2cccc3ccccc23)sc2c1CCCC2,0.296 µM (active),0.296 µM (active),0.209 µM (active),0.296 µM (active),0.418 µM (active),2.64 µM (active),–,0.187 µM (active),–,–
NC(=NCCCCCCN=C(N)N=C(N)Nc1ccc(Cl)cc1)N=C(N)Nc1ccc(Cl)cc1,–,18.7 µM (active),8.33 µM (active),1.66 µM (active),2.64 µM (active),3.32 µM (active),20.9 µM (active),23.5 µM (active),18.7 µM (active),5.9 µM (active)
CCCCCN=C(N)NN=Cc1c[nH]c2ccc(OC)cc12,2.96 µM (active),3.32 µM (active),5.26 µM (active),0.526 µM (active),–,–,–,1.48 µM (active),–,–
CCN1CCN(C(=O)N[C@H](C(=O)N[C@@H]2C(=O)N3C(C(=O)O)=C(CSc4nnnn4C)CS[C@@H]23)c2ccc(O)cc2)C(=O)C1=O,inactive,–,inactive,–,inactive,–,–,–,–,inactive
CNC(=O)c1cccc(-c2ccc3c(N4CCOC[C@H]4C)nc(N4CCOC[C@H]4C)nc3n2)c1,1.18 µM (active),–,0.0418 µM (active),0.526 µM (active),–,0.0743 µM (active),0.0526 µM (active),0.0132 µM (active),–,–
C=C1C(=CC=C2CCC[C@]3(C)[C@@H]([C@H](C)CCCC(C)(C)O)CC[C@@H]23)C[C@@H](O)C[C@@H]1O,4.18 µM (active),4.69 µM (active),–,5.9 µM (active),7.43 µM (active),–,–,5.26 µM (active),–,10.5 µM (active)
CC(C)c1cnn2c(NCc3ccccc3)cc(NCCCCCCN)nc12,20.9 µM (active),16.6 µM (active),20.9 µM (active),26.4 µM (active),–,23.5 µM (active),–,–,–,–
O=C(O)C[C@H](O)C[C@H](O)C=Cc1c(C2CC2)nc2ccccc2c1-c1ccc(F)cc1,4.18 µM (active),–,14.8 µM (active),4.18 µM (active),13.2 µM (active),–,–,0.935 µM (active),–,–
O=c1[nH]c(=O)n([C@H]2C[C@@H](O)[C@@H](CO)O2)cc1F,23.5 µM (active),1.66 µM (active),–,1.32 µM (active),4.69 µM (active),–,–,18.7 µM (active),–,–
COc1cc2c(cc1O)CCC1C2CC[C@@]2(C)C1CC[C@@H]2O (some centres undefined),inactive,–,1.32 µM (active),1.66 µM (active),–,8.33 µM (active),inactive,–,–,–
C#C[C@]1(O)CC[C@@H]2[C@@H]3CCc4cc(O)ccc4[C@H]3CC[C@@]21C,18.7 µM (active),–,20.9 µM (active),9.35 µM (active),18.7 µM (active),–,8.33 µM (active),–,–,–
C=C1C(=O)O[C@H]2[C@@H]1CCC(C)=CCC[C@@]1(C)O[C@@H]21,2.96 µM (active),–,2.96 µM (active),0.935 µM (active),4.18 µM (active),7.43 µM (active),–,–,–,–
N=c1ccn2c(n1)O[C@H]1[C@@H](O)[C@@H](CO)O[C@H]12,–,10.5 µM (active),inactive,4.18 µM (active),–,inactive,–,inactive,16.6 µM (active),–
N#CC(=Cc1ccc(O)c(O)c1)C(=O)NCc1ccccc1,–,inactive,8.33 µM (active),16.6 µM (active),7.43 µM (active),–,–,–,inactive,9.35 µM (active)
CC1(C)CC(O)CC(C)(C)N1[O],–,inactive,inactive,inactive,–,–,–,inactive,inactive,–
CC(C)N(CC[C@H](c1ccccc1)c1cc(CO)ccc1O)C(C)C,–,inactive,inactive,inactive,–,–,inactive,–,inactive,–
CN(C)CC[C@H](c1ccc(Cl)cc1)c1ccccn1,–,inactive,inactive,inactive,inactive,inactive,–,–,inactive,inactive
CC(C)[C@H](CO)Nc1nc(Nc2cccc(Cl)c2)c2ncn(C(C)C)c2n1,–,inactive,18.7 µM (active),18.7 µM (active),26.4 µM (active),–,–,–,inactive,–
